The panel holds about 83,000 compounds, 20% with a hit somewhere; the sample as a whole holds those more often.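 For each line, cells grew in 96-well plates with the test compound present at a single concentration for 48 hours.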 Active and inactive are the calls of the source. The calls were made as follows: active = growth percent below 10; inactive = the rest.
Tests used:
Assay in all cases: NCI-60 one-dose screen, 48 h (100 = growth as untreated, 0 = no growth, -100 = all killed)
Conditions in all cases: 10 µM unless noted
SR leukemia = system: SR leukemia
RPMI-8226 leukemia = system: RPMI-8226 leukemia
OVCAR-8 ovarian = system: OVCAR-8 ovarian
OVCAR-5 ovarian = system: OVCAR-5 ovarian
OVCAR-4 ovarian = system: OVCAR-4 ovarian
SK-OV-3 ovarian = system: SK-OV-3 ovarian
IGROV1 ovarian = system: IGROV1 ovarian
OVCAR-3 ovarian = system: OVCAR-3 ovarian
HS 578T breast = system: HS 578T breast
NCI/ADR-RES ovarian = system: NCI/ADR-RES ovarian

Measured: growth

CN(C)CCn1c2ccc(Br)cc2c2nc3ccccc3nc21
inactive: SR leukemia 11.2% | OVCAR-8 ovarian 32.9% | OVCAR-5 ovarian 46.4% | OVCAR-4 ovarian 44% | SK-OV-3 ovarian 50.8% | IGROV1 ovarian 18% | OVCAR-3 ovarian 39.9% | HS 578T breast 77.8% | NCI/ADR-RES ovarian 31.8%
active: RPMI-8226 leukemia 9.2%

Cc1ccc(C(=O)/C(=C\c2ccc([N+](=O)[O-])cc2)S(=O)Cc2ccc(F)cc2)cc1 (stereo unspecified)
active: SR leukemia 7.86% | RPMI-8226 leukemia -21.3% | IGROV1 ovarian -16.8% | OVCAR-3 ovarian 9.09%
inactive: OVCAR-8 ovarian 12.5% | OVCAR-5 ovarian 37.3% | OVCAR-4 ovarian 30.6% | SK-OV-3 ovarian 102% | HS 578T breast 21.9%

COc1cc(/C(C)=C(\c2ccc(Cl)cc2)c2ccc(OCCN(C)C)cc2)ccc1F
active: SR leukemia 0.487%
inactive: RPMI-8226 leukemia 12.2% | OVCAR-8 ovarian 73.9% | OVCAR-5 ovarian 75.3% | OVCAR-4 ovarian 45.9% | SK-OV-3 ovarian 111% | IGROV1 ovarian 35.3% | OVCAR-3 ovarian 59.4% | HS 578T breast 71.7%

O=C(O)c1ccc(-c2nn(-c3ccc(C(F)(F)F)cc3)cc2CNc2ccc(Oc3ccccc3)cc2)cc1
inactive: SR leukemia 60.7% | RPMI-8226 leukemia 46.5% | OVCAR-8 ovarian 69% | OVCAR-5 ovarian 103% | OVCAR-4 ovarian 90.3% | SK-OV-3 ovarian 135% | IGROV1 ovarian 89% | OVCAR-3 ovarian 92.5% | HS 578T breast 95.7% | NCI/ADR-RES ovarian 81.9%

Cc1ccc(NS(=O)(=O)c2ccc(-c3cnc(C4CC4)o3)cc2)cc1C(F)(F)F
inactive: SR leukemia 28.6% | RPMI-8226 leukemia 55.2% | OVCAR-8 ovarian 78.5% | OVCAR-5 ovarian 93.2% | OVCAR-4 ovarian 69.4% | SK-OV-3 ovarian 86.8% | IGROV1 ovarian 51.8% | OVCAR-3 ovarian 24.5% | HS 578T breast 69%

Cn1c2ccccc2c2c3c(c4c5ccccc5n(C)c4c21)C(=O)OC3
inactive: SR leukemia 83.9% | RPMI-8226 leukemia 89.9% | OVCAR-8 ovarian 98.6% | OVCAR-5 ovarian 95.9% | OVCAR-4 ovarian 96.9% | SK-OV-3 ovarian 100% | IGROV1 ovarian 78% | OVCAR-3 ovarian 102% | HS 578T breast 97.4% | NCI/ADR-RES ovarian 95.5%

O=S(=O)(NCCCNc1nccc(-c2c(-c3cccc(O)c3)nc3occn23)n1)c1ccc(Cl)cc1
inactive: SR leukemia 87.1% | RPMI-8226 leukemia 81% | OVCAR-8 ovarian 77.5% | OVCAR-5 ovarian 130% | OVCAR-4 ovarian 108% | SK-OV-3 ovarian 75.4% | IGROV1 ovarian 59.7% | OVCAR-3 ovarian 93.2% | HS 578T breast 92.8% | NCI/ADR-RES ovarian 112%

COc1cc2oc(-c3cccc(C(=O)Nc4ccccc4)c3)cc(=O)c2c(O)c1OC
inactive: SR leukemia 95.7% | RPMI-8226 leukemia 83.5% | OVCAR-8 ovarian 15.4% | OVCAR-5 ovarian 94.4% | SK-OV-3 ovarian 15% | IGROV1 ovarian 85.4% | OVCAR-3 ovarian 70.1% | HS 578T breast 11.1% | NCI/ADR-RES ovarian 79.1%
active: OVCAR-4 ovarian -20.2%

Brc1ccc(Nc2csc(-c3ccccn3)n2)cc1
inactive: SR leukemia 97.3% | RPMI-8226 leukemia 98% | OVCAR-8 ovarian 98.6% | OVCAR-5 ovarian 76.6% | OVCAR-4 ovarian 101% | SK-OV-3 ovarian 82.8% | IGROV1 ovarian 63.4% | OVCAR-3 ovarian 95.7% | HS 578T breast 92.4%

NC(=O)CSSCC(N)=O
inactive: SR leukemia 85.2% | RPMI-8226 leukemia 91.4% | OVCAR-8 ovarian 101% | OVCAR-5 ovarian 105% | OVCAR-4 ovarian 111% | SK-OV-3 ovarian 109% | IGROV1 ovarian 97.8% | OVCAR-3 ovarian 114% | HS 578T breast 97.6% | NCI/ADR-RES ovarian 105%

COc1ccccc1/C=C1\Oc2cc(OCCN3CCCC3)ccc2C1=O
inactive: RPMI-8226 leukemia 82.2% | OVCAR-8 ovarian 91.8% | OVCAR-5 ovarian 86.2% | OVCAR-4 ovarian 93.9% | SK-OV-3 ovarian 98.2% | IGROV1 ovarian 97.3% | OVCAR-3 ovarian 96.2% | HS 578T breast 80.6% | NCI/ADR-RES ovarian 90.9%
active: SR leukemia -8.89%

COC(=O)/C=C1\S/C(=N\NC(=O)c2cc3ccc2/C=C\c2ccc(cc2)/C=C\3)N(Cc2ccccc2)C1=O
active: SR leukemia -14.7% | RPMI-8226 leukemia -47%
inactive: OVCAR-8 ovarian 71.6% | OVCAR-5 ovarian 65.3% | OVCAR-4 ovarian 44.6% | SK-OV-3 ovarian 133% | IGROV1 ovarian 42.3% | OVCAR-3 ovarian 20.3% | HS 578T breast 87.4% | NCI/ADR-RES ovarian 70.4%

COc1ccc2c(c1)oc1c(C)c3c(c(C)c12)C(=O)N(CCN1CCOCC1)C3=O
inactive: SR leukemia 85.8% | RPMI-8226 leukemia 92.2% | OVCAR-8 ovarian 92% | OVCAR-5 ovarian 92.6% | OVCAR-4 ovarian 103% | SK-OV-3 ovarian 114% | IGROV1 ovarian 91.4% | OVCAR-3 ovarian 106% | HS 578T breast 102% | NCI/ADR-RES ovarian 104%

COc1ccc(C(=O)Cn2c(C(=O)c3ccccc3)nc3ccccc32)cc1
inactive: SR leukemia 13% | OVCAR-8 ovarian 49.3% | OVCAR-5 ovarian 62% | OVCAR-4 ovarian 40.4% | SK-OV-3 ovarian 73% | IGROV1 ovarian 10.1%
active: RPMI-8226 leukemia -6.46% | OVCAR-3 ovarian 5.28% | HS 578T breast -7.32% | NCI/ADR-RES ovarian -28.3%

Cc1cnc(C(=O)Nc2nc3ccc(S(=O)(=O)Nc4ccc(C(C)(C)C)cc4)cc3[nH]2)cn1
active: OVCAR-3 ovarian -14.3% | HS 578T breast 4.25%
inactive: SR leukemia 12.3% | RPMI-8226 leukemia 18.6% | OVCAR-8 ovarian 29.2% | OVCAR-5 ovarian 34.8% | OVCAR-4 ovarian 46.5% | SK-OV-3 ovarian 43% | IGROV1 ovarian 35.1% | NCI/ADR-RES ovarian 13.8%

O=Cc1ccc(-c2cn3ccnc3c(-c3ccc4ncn(Cc5ccccc5)c4c3)n2)cc1
inactive: SR leukemia 52.5% | RPMI-8226 leukemia 17.5% | OVCAR-8 ovarian 56% | OVCAR-5 ovarian 102% | OVCAR-4 ovarian 83.1% | SK-OV-3 ovarian 94.9% | IGROV1 ovarian 78.7% | OVCAR-3 ovarian 76.3% | HS 578T breast 54.4% | NCI/ADR-RES ovarian 62.6%

CC(Sc1nc2sc3c(c2c(=O)n1-c1ccc(Cl)cc1)CCCC3)C(=O)Nc1nc(-c2ccc(Br)cc2)cs1 (stereo unspecified)
inactive: SR leukemia 97.6% | RPMI-8226 leukemia 102% | OVCAR-8 ovarian 103% | OVCAR-5 ovarian 93.9% | OVCAR-4 ovarian 109% | SK-OV-3 ovarian 96.6% | IGROV1 ovarian 96% | OVCAR-3 ovarian 114% | HS 578T breast 112% | NCI/ADR-RES ovarian 95.6%

CCc1ccc(-c2cn3ccnc3c(-c3ccc4ncn(Cc5ccccc5)c4c3)n2)cc1
inactive: SR leukemia 50.1% | RPMI-8226 leukemia 44.6% | OVCAR-8 ovarian 69.2% | OVCAR-5 ovarian 85.1% | OVCAR-4 ovarian 64.9% | SK-OV-3 ovarian 99.4% | IGROV1 ovarian 75% | OVCAR-3 ovarian 68.8% | HS 578T breast 78.2% | NCI/ADR-RES ovarian 58.8%

O=C(CCN1CCCC1)Nc1ccc2c(NCCc3ccccc3)c3ccccc3nc2c1
active: SR leukemia -16.1% | RPMI-8226 leukemia -41.9% | OVCAR-8 ovarian 3.23% | OVCAR-5 ovarian 7.44% | OVCAR-4 ovarian -24.6% | SK-OV-3 ovarian -6.92% | IGROV1 ovarian -6.54% | OVCAR-3 ovarian -37.8% | HS 578T breast -25.1%
inactive: NCI/ADR-RES ovarian 71.5%

COc1cc2nc(-c3ccc(C(F)(F)F)cc3)cc(OCCCN3CCOCC3)c2cc1OC
inactive: SR leukemia 16.5% | RPMI-8226 leukemia 10.8% | OVCAR-8 ovarian 41.6% | OVCAR-5 ovarian 45.8% | OVCAR-4 ovarian 52.8% | SK-OV-3 ovarian 70.3% | IGROV1 ovarian 36.4% | OVCAR-3 ovarian 61.6% | HS 578T breast 54.7% | NCI/ADR-RES ovarian 40.4%

N/C(=N\C(N)=N\c1nc2ccccc2s1)c1cccc(Cl)c1
inactive: SR leukemia 16.6% | RPMI-8226 leukemia 80.8% | OVCAR-8 ovarian 70.8% | OVCAR-5 ovarian 111% | OVCAR-4 ovarian 71.5% | SK-OV-3 ovarian 98.3% | IGROV1 ovarian 75.9% | OVCAR-3 ovarian 99.2% | HS 578T breast 97% | NCI/ADR-RES ovarian 77.4%

NS(=O)(=O)c1ccc(CCN2C(=O)C=CC2=O)cc1
inactive: SR leukemia 91.6% | RPMI-8226 leukemia 102% | OVCAR-8 ovarian 104% | OVCAR-5 ovarian 106% | OVCAR-4 ovarian 97.7% | SK-OV-3 ovarian 110% | IGROV1 ovarian 104% | OVCAR-3 ovarian 106% | HS 578T breast 108% | NCI/ADR-RES ovarian 99.6%

CCN1CCN(CCNc2nccc(-c3c(-c4cccc(OC)c4)nc4occn34)n2)S1(=O)=O
inactive: SR leukemia 96.3% | RPMI-8226 leukemia 96.2% | OVCAR-8 ovarian 99.3% | OVCAR-5 ovarian 130% | OVCAR-4 ovarian 114% | SK-OV-3 ovarian 92% | IGROV1 ovarian 79.9% | OVCAR-3 ovarian 107% | HS 578T breast 114% | NCI/ADR-RES ovarian 109%

CC(=O)Nc1ccc(-c2ccc3c(c2)NC(=O)/C3=C\c2ccc[nH]2)cc1
inactive: SR leukemia 36.5% | RPMI-8226 leukemia 94.4% | OVCAR-8 ovarian 99.8% | OVCAR-5 ovarian 73% | OVCAR-4 ovarian 102% | SK-OV-3 ovarian 121% | IGROV1 ovarian 96.6% | OVCAR-3 ovarian 104% | HS 578T breast 110% | NCI/ADR-RES ovarian 96.7%

Cc1ccc(NC(C(=O)c2ccccc2)c2ccccc2)cc1 (stereo unspecified)
inactive: SR leukemia 69% | RPMI-8226 leukemia 25.6% | OVCAR-8 ovarian 45.9% | OVCAR-5 ovarian 78.4% | OVCAR-4 ovarian 49.5% | SK-OV-3 ovarian 95.5% | IGROV1 ovarian 57.6% | OVCAR-3 ovarian 29.4% | HS 578T breast 32.7% | NCI/ADR-RES ovarian 92.8%

O=C1c2ccccc2C(=O)c2c([N+](=O)[O-])ccc(Cl)c21
inactive: SR leukemia 54% | RPMI-8226 leukemia 81.8% | OVCAR-8 ovarian 75.2% | OVCAR-5 ovarian 135% | OVCAR-4 ovarian 62.2% | SK-OV-3 ovarian 112% | IGROV1 ovarian 71.5% | OVCAR-3 ovarian 57.1% | HS 578T breast 98.8% | NCI/ADR-RES ovarian 92.4%

Cc1ccccc1NS(=O)(=O)c1cccc(C(=O)Nc2ccc(Br)cc2)c1
inactive: SR leukemia 45.2% [25 µM] | RPMI-8226 leukemia 33.6% [25 µM] | OVCAR-8 ovarian 40.5% [25 µM] | OVCAR-5 ovarian 76.7% [25 µM] | OVCAR-4 ovarian 36.5% [25 µM] | SK-OV-3 ovarian 46.3% [25 µM] | IGROV1 ovarian 40.5% [25 µM] | OVCAR-3 ovarian 47.3% [25 µM] | HS 578T breast 59.1% [25 µM] | NCI/ADR-RES ovarian 19.1% [25 µM]

Source: PubChem BioAssay (NCI)
